Screens (PubChem)
In the library only some 19% were active in any assay of this set; here they are far more common.
IL-1B inflam inh: blocks inflammasome-driven IL-1 beta release | THP-1 LPS/ATP IL-1B secretion, AlphaLISA, 16 h; hits give low values | activity change, % at 57.5 µM | 360,000 compounds, 4.7% hits | AID 743279; in the data active = activity change below about -50%; inconclusive = mostly about -30% to -49%; note: % is set by controls: 0 for no effect and ±100 for the full control effect
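THP-1 cells pretreated 1 hr with compounds (up to 57.5 uM final), then stimulated with LPS (250 ng/mL final) plus ATP (1.25 mM final); secreted IL-1B measured by AlphaLISA after 16 hr, decreased signal indicating inhibition.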
TDP1 cell CPT: growth inhibition of DT40 Tdp1-/-;hTDP1 cells with camptothecin (screen for TDP1 inhibitors); AID 686979; 420,000 compounds, 12% hits; Potency, µM (top dose mostly 46.2 µM), inactives show top-dose activity change, negative = growth inhibition, usual class: inhibitors; chicken DT40 Tdp1-/-;hTDP1 cells + 20 nM CPT, ATP luminescence, 48 h; note: potency is the fitted concentration of half-maximal effect; % is set by controls: 0 for no effect and ±100 for the full control effect; nearly all actives have a fitted effect of over 55% in size
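Cell growth measured by CellTiter-Glo luminescence after a minimum 48 h, 37 C compound exposure with 20 nM CPT in Tdp1-knockout DT40 cells stably expressing hTDP1, seeded 400/well; qHTS titration format.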
HepG2 tox: HepG2 cytotoxicity, counter-screen for TGF-b inhibitors | HepG2 CAGA-GFP viability, ATP luminescence, 18 h | Potency, µM (doses to about 46.1 µM), for the others: at the highest dose activity change, negative = cytotoxicity, hits mostly cytotoxic | 410,000 compounds, 0.76% hits | AID 588856; note: potency is the fitted concentration of half-maximal effect
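CellTiter-Glo luminescence gave cytotoxicity after 18 hours at 37 degrees C. The cells were HepG2 CAGA-GFP in 1% FBS DMEM, stimulated with 500 pg/mL TGF-beta after compound addition. %Activity was normalised to no-cell wells (complete cell-killing) and DMSO (no toxicity), and curves were fitted and classified.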
TDP1 cell noCPT: qHTS for Inhibitors of human tyrosyl-DNA phosphodiesterase 1 (TDP1): qHTS in cells in absence of CPT | 420,000 compounds, 15% hits | AID 686978, 2013 | Potency, µM (titrated, usually from 46.2 µM), for the others: at the top dose activity change, negative = growth inhibition, hits mostly inhibitors | DT40 Tdp1-/- hTDP1 cells, no CPT, ATP luminescence, 48 h; note: potency is the fitted concentration of half-maximal effect; % is set by controls: 0 for no effect and ±100 for the full control effect; nearly all actives have a fitted effect of over 55% in size
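Cells were dispensed at 400 per well, compounds added by pin tool, plates incubated ≥48 hr at 37 °C, then CellTiter-Glo added for 30 min at room temperature before luminescence reading. Line: DT40 Tdp1-/- complemented with hTDP1; camptothecin omitted.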
TDP1 inh: inhibitors of human tyrosyl-DNA phosphodiesterase TDP1; 350,000 compounds, 0.28% hits; AID 485290; Potency, µM (titrated, usually from 130 µM), for inactives: at the highest dose activity change, negative = inhibition, hits mostly inhibitors; recombinant TDP1, AlphaScreen DNA substrate cleavage; note: potency is the fitted concentration of half-maximal effect; % is set by controls: 0 for no effect and ±100 for the full control effect; nearly all actives have a fitted effect of over 40% in size
Target sequence (Q9NUW8 whole entry, looked up): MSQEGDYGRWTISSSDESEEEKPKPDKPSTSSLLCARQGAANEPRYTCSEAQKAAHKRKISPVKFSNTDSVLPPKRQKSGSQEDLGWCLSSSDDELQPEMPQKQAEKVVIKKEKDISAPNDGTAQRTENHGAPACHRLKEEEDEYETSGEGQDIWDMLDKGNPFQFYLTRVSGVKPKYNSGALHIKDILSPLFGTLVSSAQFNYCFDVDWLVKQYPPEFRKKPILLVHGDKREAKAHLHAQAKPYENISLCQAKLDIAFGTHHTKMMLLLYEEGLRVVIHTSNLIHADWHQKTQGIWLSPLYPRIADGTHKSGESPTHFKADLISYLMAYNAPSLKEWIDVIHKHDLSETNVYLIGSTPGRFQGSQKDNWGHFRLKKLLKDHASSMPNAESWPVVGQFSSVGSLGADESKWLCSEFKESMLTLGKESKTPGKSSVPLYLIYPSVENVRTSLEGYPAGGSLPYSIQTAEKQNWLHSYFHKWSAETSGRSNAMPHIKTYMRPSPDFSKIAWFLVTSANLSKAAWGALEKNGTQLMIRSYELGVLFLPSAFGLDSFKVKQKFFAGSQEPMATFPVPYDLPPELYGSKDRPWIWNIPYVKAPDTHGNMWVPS
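E. coli-derived human Tdp1, 1 nM final. Cpd preinc 15 min RT; substrate 15 nM final, 5 min RT; AS bead mix 10 ug/ml final, 10 min RT. Signal loss = tyrosine-FITC cleavage. No-enzyme wells = max signal.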
TGFb SMAD3 inh: blocks TGF-b signaling; 410,000 compounds, 1.2% hits; HepG2 CAGA-GFP TGF-b/SMAD3 reporter, GFP fluorescence, 18 h; TGF-beta stimulated, 500 pg/mL final; Potency, µM (doses to about 46.1 µM), for the others: at the highest dose activity, negative = inhibition, hits mostly inhibitors; AID 588855; note: potency is the fitted concentration of half-maximal effect; % is set by controls: 0 for no effect and ±100 for the full control effect; nearly all actives have a fitted effect of over 65% in size
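GFP signal (ex488/em500-530) from TGF-beta-stimulated HEPG2 CAGA-GFP cells, 500 pg/mL final, 18 h at 37 degrees C in DMEM plus 1% FBS, normalized to unstimulated and DMSO-stimulated controls.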
An asterisk follows results filed as active; [ ] = remark or other dose. Unless noted, calls come from the whole dose curve; as a rule, active = well fitted curve in the direction sought with a large enough effect; inconclusive = small, poorly fitted or top-dose-only effect, or another doubt; inactive = no such curve, though single readings can be large; an effect the other way counts as inactive or inconclusive.

For COC1=C(c2ccccc2)C(=O)c2ccccc2C1=O the results were IL-1B inflam inh -168.8*, TDP1 cell CPT 23.1µM*, HepG2 tox 22.4µM*, TDP1 cell noCPT 16.4µM*, TDP1 inh 6.3% and TGFb SMAD3 inh 11.2µM*.
Screening Cc1ccc(C2c3cccn3CCN2S(=O)(=O)c2ccc([N+](=O)[O-])cc2)cc1 (centres undefined) returned TDP1 cell CPT inconclusive, HepG2 tox -0.2%, TDP1 cell noCPT 18.4µM*, TDP1 inh 13.0% and TGFb SMAD3 inh -17.7%.
Screening O=C(O)c1nn(-c2ccccc2)nc1-c1nn(-c2ccccc2)nc1C(=O)O returned IL-1B inflam inh 3.0, TDP1 cell CPT -7.1%, HepG2 tox 7.3%, TDP1 cell noCPT 0.9%, TDP1 inh -11.3% and TGFb SMAD3 inh 1.4%.
`C#CCOCCOCCOCCNc1nc(N2CCN(C(=O)C(Cc3cc4ccccc4[nH]3)n3cc(C(N)C(C)CC)nn3)CC2)nc(N2CCN(C(=O)C(Cc3cc4ccccc4[nH]3)n3cc(C(N)C(C)CC)nn3)CC2)n1` (centres undefined) gave IL-1B inflam inh -26.5, TDP1 cell CPT 16.4µM*, HepG2 tox 0.5%, TDP1 cell noCPT inconclusive, TDP1 inh 6.4% and TGFb SMAD3 inh -5.4%.
[N-]=[N+]=N[C@@H](CCN1CC[C@H](NC(=O)OCc2ccccc2)CCC1=O)c1ccccc1 was read as IL-1B inflam inh 17.4, TDP1 cell CPT inconclusive, HepG2 tox -18.4%, TDP1 cell noCPT inconclusive and TGFb SMAD3 inh inconclusive.
Screening CCC(C)c1ccc(OCC(=O)Nc2ccc(-c3nc4ncccc4o3)cc2)cc1 (centres undefined) returned TDP1 cell CPT inconclusive, HepG2 tox -17.9%, TDP1 cell noCPT inconclusive, TDP1 inh 2.1% and TGFb SMAD3 inh 1.4%.
For COCCNC(=O)/C(C#N)=C/C=C/c1ccccc1 the results were IL-1B inflam inh -92.8*, TDP1 cell CPT -24.7%, HepG2 tox 3.0%, TDP1 cell noCPT inconclusive, TDP1 inh 2.9% and TGFb SMAD3 inh -0.9%.
`CCC(C(=O)Nc1ccc(C(C)=O)cc1)n1c(C)c2cnn(-c3ccccc3)c(=O)c2c1C` (centres undefined) gave TDP1 cell CPT 23.1µM*, HepG2 tox -21.6%, TDP1 cell noCPT inconclusive, TDP1 inh 5.1% and TGFb SMAD3 inh -24.4%.
Screening COc1cc2oc(=O)cc(-c3ccc(-c4ccc(OC(F)(F)F)cc4)cc3)c2c(OC)c1OC returned IL-1B inflam inh 62.6, TDP1 cell CPT 16.4µM*, HepG2 tox -26.8%, TDP1 cell noCPT 11.6µM*, TDP1 inh -0.8%[56.1 µM] and TGFb SMAD3 inh inconclusive.
For CCOC(=O)C1=CN(Cc2ccco2)S(=O)(=O)N(CC)C1c1ccc(F)c(Cl)c1 (centres undefined) the results were IL-1B inflam inh -28.0, TDP1 cell CPT inconclusive, HepG2 tox -19.7%, TDP1 cell noCPT inconclusive, TDP1 inh -0.8%[56.1 µM] and TGFb SMAD3 inh -19.1%.
Screening CCOC(=O)C1CCCN(C(=O)c2ccc(Cn3c(=S)[nH]c4cc(C(=O)OC)ccc4c3=O)cc2)C1 (centres undefined) returned IL-1B inflam inh -1.6, TDP1 cell CPT inconclusive, HepG2 tox -19.0%, TDP1 cell noCPT 25.9µM*, TDP1 inh 0.0% and TGFb SMAD3 inh 9.5%.
O=S(=O)(c1ccc(NC(=S)NCc2ccc(F)cc2)cc1)N1CCOCC1 was read as IL-1B inflam inh -2.2, TDP1 cell CPT inconclusive, HepG2 tox -47.2%, TDP1 cell noCPT inconclusive, TDP1 inh 2.2% and TGFb SMAD3 inh -7.2%.
`COCCNc1nc(NCc2ccccc2OC)c2sccc2n1` gave IL-1B inflam inh -25.2, TDP1 cell CPT 23.1µM*, HepG2 tox -25.5%, TDP1 cell noCPT 16.4µM* and TGFb SMAD3 inh 1.0%.
`O=C(NN1C(=O)C2CC=C(Cl)CC2C1=O)c1ccncc1` (centres undefined) gave IL-1B inflam inh 7.6, TDP1 cell CPT 4.8%, HepG2 tox 1.3%, TDP1 cell noCPT 10.1%, TDP1 inh 35.5µM* and TGFb SMAD3 inh 0.2%.
Nc1ccc2nn(-c3ccccc3)nc2c1 was read as IL-1B inflam inh 15.2, TDP1 cell CPT -3.9%, HepG2 tox -23.2%, TDP1 cell noCPT -18.2%, TDP1 inh 2.4% and TGFb SMAD3 inh -28.1%.
For CC(=O)NC(=S)Nc1sc2c(c1C#N)CCCCC2 the results were IL-1B inflam inh -74.5*, TDP1 cell CPT inconclusive, HepG2 tox -5.7%, TDP1 cell noCPT inconclusive, TDP1 inh 2.7% and TGFb SMAD3 inh -1.4%.
For COc1ccc(OC)c(CNC(=O)C2CCCN(c3ncnc4c3nc3n4CCCCC3)C2)c1 (centres undefined) the results were IL-1B inflam inh -0.8, TDP1 cell CPT inconclusive, HepG2 tox -12.9%, TDP1 cell noCPT inconclusive, TDP1 inh 3.8% and TGFb SMAD3 inh -10.1%.
Screening Cc1ccc2nc(SCC(=O)NCc3ccccc3)nc(=O)n2c1 returned IL-1B inflam inh -16.1, TDP1 cell CPT -19.2%, HepG2 tox 1.3%, TDP1 cell noCPT inconclusive, TDP1 inh 1.5% and TGFb SMAD3 inh 10.6%.
Screening COc1cc(/C=C2/NC(=O)NC2=O)cc(Br)c1OCc1ccc(C(=O)O)cc1 returned IL-1B inflam inh 3.9, TDP1 cell CPT 5.1%, HepG2 tox 10.5%, TDP1 cell noCPT -2.7%, TDP1 inh 70.8µM* and TGFb SMAD3 inh 11.7%.
`Cc1cc(C(=O)CSc2nnc(-c3cccc(F)c3)n2N)c(C)n1Cc1ccc2c(c1)OCO2` gave IL-1B inflam inh inconclusive, TDP1 cell CPT 14.6µM*, HepG2 tox -49.1%, TDP1 cell noCPT 23.1µM*, TDP1 inh 0.0% and TGFb SMAD3 inh 0.0%.
For Cc1cccc2sc(N(Cc3cccnc3)C(=O)c3ccco3)nc12 the results were TDP1 cell CPT -1.0%, HepG2 tox -19.9%, TDP1 cell noCPT -19.2%, TDP1 inh 0.0% and TGFb SMAD3 inh -21.3%.
`COc1cccc(C(=O)NC(=NCCc2c[nH]c3ccc(OC)cc23)Nc2nc(C)cc(C)n2)c1` gave HepG2 tox -28.4%, TDP1 inh 8.4% and TGFb SMAD3 inh 1.9%.
CC(C)N(C(=O)N1CCC(c2nc(-c3ccncc3)no2)CC1)C(C)C was read as IL-1B inflam inh -0.3, TDP1 cell CPT inconclusive, HepG2 tox -16.3%, TDP1 cell noCPT 18.4µM*, TDP1 inh -2.1% and TGFb SMAD3 inh -13.1%.
O=C(O)c1ccc(Sc2nnnn2-c2ccccc2)c([N+](=O)[O-])c1 was read as IL-1B inflam inh 0.0, TDP1 cell CPT -2.3%, HepG2 tox 2.0%, TDP1 cell noCPT -3.8%, TDP1 inh 1.0% and TGFb SMAD3 inh -0.9%.
